High-throughput results deposited in PubChem BioAssay by several laboratories.
Compounds with a hit are over-represented: about 3% of the library has one in this group of screens.
CF NFkB block: cystic fibrosis NF-kB activation inhibition. KKLEB NF-kB-GFP reporter, PAF-induced, GFP fluorescence overnight. inhibition, % at 5 µM. actives 0.86% (n = 360,000);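 active = at least 50% inhibition at 5 µM, scaled per plate between neutral and stimulator controls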;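 note: PAF is a Pseudomonas aeruginosa culture filtrate used as stimulus; plate controls were PAF-stimulated DMSO wells for no effect and unstimulated DMSO wells for full effect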
MITF TRPM1 inh: inhibitors of MITF-driven TRPM1 promoter in melanoma cells; SK-MEL-5 TRPM1 promoter luciferase, 24 h; inhibition, % at 12.5 µM; actives 0.83% (n = 330,000);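 active = mean inhibition across replicates of 60% or more, whatever share of single replicates reaches that level; inconclusive = some that reach 60%, reason not given; inactive = mean inhibition across replicates below 60%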
KKLEB tox: reduces viability of KKLEB cystic fibrosis airway cells. actives 0.36% (n = 360,000). activity change (cytotoxicity), % at 5 µM. KKLEB CF airway cells viability, ATPlite luminescence, overnight; active compounds read low; cells stimulated with P. aeruginosa culture filtrate;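 active = corrected activity change at or below -50% at 5 µM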
ABHD5 PLIN5 PPI: inhibitors of human ABHD5-perilipin-5 interaction; actives 0.78% (n = 360,000); inhibition, % at 4 µM; Split G. princeps luciferase complementation, luminescence, 4 h; AID 602281; Q00G26+Q8WTS1;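 active = inhibition above the mean inhibition across every tested compound plus 3 SD, cut at about 22% in these data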;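 note: 0% = DMSO only wells and the 100% control is not disclosed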
Target sequence (Q00G26 whole entry, looked up): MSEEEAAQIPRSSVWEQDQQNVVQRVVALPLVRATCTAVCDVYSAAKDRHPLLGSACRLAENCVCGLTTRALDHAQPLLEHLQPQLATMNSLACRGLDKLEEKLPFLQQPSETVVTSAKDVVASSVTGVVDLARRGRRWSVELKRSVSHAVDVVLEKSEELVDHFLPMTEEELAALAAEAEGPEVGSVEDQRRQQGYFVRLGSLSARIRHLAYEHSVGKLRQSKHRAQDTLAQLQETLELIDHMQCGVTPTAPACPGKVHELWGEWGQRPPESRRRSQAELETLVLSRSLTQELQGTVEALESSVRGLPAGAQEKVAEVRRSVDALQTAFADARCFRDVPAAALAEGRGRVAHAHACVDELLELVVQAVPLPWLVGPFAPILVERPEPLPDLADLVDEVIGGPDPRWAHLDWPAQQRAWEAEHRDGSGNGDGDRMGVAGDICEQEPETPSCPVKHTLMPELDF
Target sequence (Q8WTS1 whole entry, looked up): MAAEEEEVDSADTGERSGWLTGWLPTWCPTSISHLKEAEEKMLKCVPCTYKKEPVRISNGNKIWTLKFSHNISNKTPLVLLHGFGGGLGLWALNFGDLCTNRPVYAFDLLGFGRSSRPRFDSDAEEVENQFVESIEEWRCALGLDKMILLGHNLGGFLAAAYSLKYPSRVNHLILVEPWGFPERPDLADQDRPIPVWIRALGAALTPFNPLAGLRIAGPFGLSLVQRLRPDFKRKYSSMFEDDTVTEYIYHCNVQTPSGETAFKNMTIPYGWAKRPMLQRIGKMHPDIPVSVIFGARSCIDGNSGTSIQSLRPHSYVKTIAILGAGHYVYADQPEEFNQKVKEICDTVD
HIF-2a block: inhibitors of HIF-2a | 786-0 RCC cells HIF-2a reporter, luciferase luminescence, overnight | actives 0.72% (n = 360,000) | inhibition, % at 18.8 µM;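 active = inhibition of the luminescence signal of 40% or more relative to plate controls, in a single-dose primary screen at 18.75 µM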
Peg3 promoter: Peg3 promoter activity inhibition; HeLa PEG-Prom luciferase reporter, luminescence, overnight; inhibition, % at 20 µM; actives 1.7% (n = 360,000);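 active = inhibition of at least 50% at 20 µM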
* marks the source's active call; other numbers are inactive results.

Screening COc1ccc(C=C2CCc3ccccc3C2=O)cc1 returned CF NFkB block 1.5, KKLEB tox -52.3*, ABHD5 PLIN5 PPI 4.2, HIF-2a block -195.0 and Peg3 promoter -119.0.
`Cc1c(OCC(=O)C(C)(C)C)ccc2c(-c3ccccc3)cc(=O)oc12` gave CF NFkB block 10.2, MITF TRPM1 inh -4.5, KKLEB tox 11.4, ABHD5 PLIN5 PPI 6.6, HIF-2a block 2.6 and Peg3 promoter 14.2.
Screening Cc1cc(NC2CCCCC2)nc(NCc2ccccc2)n1 returned CF NFkB block 8.7, MITF TRPM1 inh 7.5, KKLEB tox -8.9, ABHD5 PLIN5 PPI 15.1, HIF-2a block 5.3 and Peg3 promoter 65.5*.
`Cc1[nH]c(C)c2c(=O)[nH]ncc12` gave CF NFkB block 1.0, MITF TRPM1 inh 10.1, KKLEB tox -7.2, ABHD5 PLIN5 PPI 6.5, HIF-2a block 15.0 and Peg3 promoter 0.5.
CCCCNC(=O)C1(C)CCCCN1C(=O)c1cc(C#N)cs1 (stereo unspecified) was read as CF NFkB block -13.9, KKLEB tox 11.7, ABHD5 PLIN5 PPI -9.8, HIF-2a block 4.0 and Peg3 promoter 5.7.
Cc1cc(C2CCCCC2)n(O)c(=O)c1 was read as CF NFkB block 19.6, MITF TRPM1 inh 78.2*, KKLEB tox -16.2, ABHD5 PLIN5 PPI 9.2, HIF-2a block 19.7 and Peg3 promoter 50.6*.
Cn1ncc([N+](=O)[O-])c1C(=O)Nc1ccn(Cc2ccccc2F)n1 was read as CF NFkB block -5.2, MITF TRPM1 inh -8.2, KKLEB tox 13.4, ABHD5 PLIN5 PPI -1.9, HIF-2a block -0.7 and Peg3 promoter -2.4.
`Nc1ccc(O)c(-c2nc3ccccc3s2)c1` gave CF NFkB block -19.4, MITF TRPM1 inh 1.2, KKLEB tox 0.9, ABHD5 PLIN5 PPI -13.1, HIF-2a block -98.8 and Peg3 promoter -107.5.
Screening Cc1cc(NS(=O)(=O)c2ccc(NC(=O)c3ccc([N+](=O)[O-])s3)cc2)nc(C)n1 returned CF NFkB block 24.9, MITF TRPM1 inh 30.7, KKLEB tox -0.9, ABHD5 PLIN5 PPI -1.6, HIF-2a block 14.5 and Peg3 promoter 12.7.
Screening CN1CCN(C(=O)CCCN2C(=O)/C(=C/c3cccc(Br)c3)SC2=S)CC1 returned CF NFkB block 2.3, MITF TRPM1 inh 16.0, KKLEB tox 7.6, ABHD5 PLIN5 PPI 1.6, HIF-2a block 21.6 and Peg3 promoter 17.3.
For Cc1ccnc(NC(=O)C2CC(=O)N(Cc3ccccc3)C2)c1 (stereo unspecified) the results were CF NFkB block 25.5, MITF TRPM1 inh -80.3, KKLEB tox -2.8, ABHD5 PLIN5 PPI 1.6, HIF-2a block -193.6 and Peg3 promoter -241.8.
For CCCC#Cc1ccc2c(c1)O[C@@H](CN(C)Cc1ccc3c(c1)OCO3)[C@H](C)CN([C@@H](C)CO)S2(=O)=O the results were CF NFkB block 32.4, KKLEB tox -21.9, ABHD5 PLIN5 PPI -12.2, HIF-2a block 15.2 and Peg3 promoter 62.5*.
`O=C1Nc2ccccc2/C1=C/c1ccc([N+](=O)[O-])cc1` gave CF NFkB block -1.0, MITF TRPM1 inh 4.9, KKLEB tox -8.4, ABHD5 PLIN5 PPI 19.0, HIF-2a block -14.6 and Peg3 promoter 35.0.
Screening Cc1nc2cc(NCc3nc4ccccc4n3Cc3ccccc3)ccc2n1C returned CF NFkB block -14.2, MITF TRPM1 inh -37.7, KKLEB tox -23.6, ABHD5 PLIN5 PPI 22.3*, HIF-2a block -11.9 and Peg3 promoter -40.2.
CC(=O)NC(NC(=S)N1CCCCCC1)C(Cl)(Cl)Cl (stereo unspecified) was read as CF NFkB block 13.7, MITF TRPM1 inh -12.6, KKLEB tox 1.6, ABHD5 PLIN5 PPI 0.9, HIF-2a block 17.5 and Peg3 promoter 14.8.
Screening CCOc1ccccc1-c1c2cc(O)c(=O)cc-2oc2cc(O)c(O)cc12 returned CF NFkB block -11.8, MITF TRPM1 inh 31.4, KKLEB tox 6.9, ABHD5 PLIN5 PPI 27.2*, HIF-2a block 8.4 and Peg3 promoter 43.1.
CC(=O)N(C)c1ccc(OCC(O)Cn2c3ccc(Cl)cc3c3cc(Cl)ccc32)cc1 (stereo unspecified) was read as CF NFkB block -6.3, MITF TRPM1 inh -3.0, KKLEB tox -12.9, ABHD5 PLIN5 PPI 19.7, HIF-2a block 27.5 and Peg3 promoter 61.3*.
